Experimental data: PubChem BioAssay (EPA / NIEHS)
“And” between values parts separate entries of the source, which are not always exact repeats. Equal values may be shown once. Inconclusive results are not listed. More than one record can exist for a structure, and the calls need not agree. The source made the active and inactive calls. How the source made its calls, unless noted: active means hit-call score of the fitted dose curve at least 0.9, where 1 is the maximum; inconclusive means response in the unintended direction; inactive means score below 0.9.

Tests used:
[1] = biological target: mouse Estrogen Receptor alpha (Era), Esr1 (gene 13982) (UniProt P19785); test: NVS_NR_mERa: NovaScreen (NVS) Nuclear Receptor Binding Assay for mouse Estrogen Receptor alpha (Era) (AID 2283378);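 further: hit means loss of bound radioligand signal relative to DMSO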
mouse Estrogen Receptor alpha (Era), Esr1 (gene 13982), sequence (P19785 whole entry, looked up): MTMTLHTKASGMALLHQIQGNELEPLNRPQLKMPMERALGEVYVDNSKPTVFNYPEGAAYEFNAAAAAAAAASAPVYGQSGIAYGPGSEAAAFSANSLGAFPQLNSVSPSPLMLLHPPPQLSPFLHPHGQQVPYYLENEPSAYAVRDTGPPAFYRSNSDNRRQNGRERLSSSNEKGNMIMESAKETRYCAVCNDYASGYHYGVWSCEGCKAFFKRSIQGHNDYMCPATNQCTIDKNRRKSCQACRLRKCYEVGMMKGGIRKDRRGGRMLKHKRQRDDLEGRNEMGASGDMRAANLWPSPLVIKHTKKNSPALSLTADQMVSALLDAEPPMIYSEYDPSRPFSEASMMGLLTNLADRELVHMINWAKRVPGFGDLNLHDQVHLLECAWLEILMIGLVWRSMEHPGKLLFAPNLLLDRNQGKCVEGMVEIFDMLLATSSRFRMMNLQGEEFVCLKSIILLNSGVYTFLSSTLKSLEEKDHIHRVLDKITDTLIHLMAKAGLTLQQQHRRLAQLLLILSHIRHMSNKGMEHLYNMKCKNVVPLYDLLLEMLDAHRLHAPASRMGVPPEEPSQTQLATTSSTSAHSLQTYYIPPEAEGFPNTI
How it was run: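 Test chemicals competed against a specific radioligand for binding to cell-free mouse Era. Duplicate wells at 25 uM were read 18 hours later by filter-based radiodetection, with loss of signal against DMSO scored as activity.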

[2] = biological target: Estrogen receptor beta (Homo sapiens) (UniProt Q92731); test: OT_ER_ERbERb_1440: Odyssey Thera (OT) 24-hour HEK293T Protein-Complementation Assay for Estrogen Receptor-beta/-beta Homodimer (AID 2283380);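 further: fluorescence gain from ER beta LBD homodimer complementation read by laser scanning cytometry; scored as signal increase over DMSO baseline for both agonists and antagonists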
Estrogen receptor beta (Homo sapiens), sequence (Q92731 whole entry, looked up, the tested form may be a part): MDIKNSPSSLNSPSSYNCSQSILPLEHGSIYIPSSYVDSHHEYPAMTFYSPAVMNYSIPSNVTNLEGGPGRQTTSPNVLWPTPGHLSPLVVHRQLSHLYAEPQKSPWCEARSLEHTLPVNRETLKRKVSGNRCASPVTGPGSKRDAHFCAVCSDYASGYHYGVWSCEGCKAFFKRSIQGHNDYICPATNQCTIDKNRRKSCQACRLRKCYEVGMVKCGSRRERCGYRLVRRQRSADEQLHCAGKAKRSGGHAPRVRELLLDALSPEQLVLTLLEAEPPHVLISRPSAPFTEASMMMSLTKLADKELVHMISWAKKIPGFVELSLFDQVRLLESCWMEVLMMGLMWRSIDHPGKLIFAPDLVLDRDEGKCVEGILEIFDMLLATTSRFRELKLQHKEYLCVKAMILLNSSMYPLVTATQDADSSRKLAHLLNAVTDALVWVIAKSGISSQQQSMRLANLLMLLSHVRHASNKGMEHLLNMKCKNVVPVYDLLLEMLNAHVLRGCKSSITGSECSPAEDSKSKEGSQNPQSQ
How it was run: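 HEK293T cells stably expressing human ER-beta LBD (aa 310-547) PCA homodimer pair, dosed 24 h; formaldehyde-fixed, Draq5-stained. Readout: increase in nuclear (agonist) or nuclear plus cytoplasmic (antagonist) fluorescence intensity versus DMSO, gain-of-signal fitting.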

[3] = biological target: Retinoic acid receptor RXR-alpha (Homo sapiens) (UniProt P19793); test: OT_NURR1_NURR1RXRa_0480: Odyssey Thera (OT) 8-hour HEK293T Protein Complementation Assay for Nurr1/retinoid X receptor (RXR) (AID 2283385)
Retinoic acid receptor RXR-alpha (Homo sapiens), sequence (P19793 whole entry, looked up, the tested form may be a part): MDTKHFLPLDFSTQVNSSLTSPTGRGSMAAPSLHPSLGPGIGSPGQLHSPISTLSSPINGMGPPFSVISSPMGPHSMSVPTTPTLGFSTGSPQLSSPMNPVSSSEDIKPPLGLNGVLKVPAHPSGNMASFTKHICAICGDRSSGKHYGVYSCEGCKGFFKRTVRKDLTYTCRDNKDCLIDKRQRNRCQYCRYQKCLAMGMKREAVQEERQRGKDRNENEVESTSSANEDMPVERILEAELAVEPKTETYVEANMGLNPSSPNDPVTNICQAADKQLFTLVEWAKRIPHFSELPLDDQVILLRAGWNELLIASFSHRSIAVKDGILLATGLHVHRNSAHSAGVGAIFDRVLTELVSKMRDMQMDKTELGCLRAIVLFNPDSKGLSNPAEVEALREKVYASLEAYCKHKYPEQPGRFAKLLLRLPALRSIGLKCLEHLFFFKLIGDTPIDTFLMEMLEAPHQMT
How it was run: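 Interaction of Nurr1 with RXRα read as reconstituted reporter fluorescence in a HEK293T fragment-complementation system, 8 h post-treatment; increase over DMSO baseline analysed.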

[4] = biological target: Retinoic acid receptor RXR-alpha (Homo sapiens) (UniProt P19793); test: OT_NURR1_NURR1RXRa_1440: Odyssey Thera (OT) 24-hour HEK293T Protein Complementation Assay for Nurr1/retinoid X receptor (RXR) (AID 2283386)
How it was run: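 Gain in fluorescence, fitted relative to DMSO, reflects Nurr1–RXRα association in HEK293T cells after 24 h dosing. Bait and prey are each linked to a reporter-protein fragment that reassembles on interaction.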

[5] = CEETOX_H295R_OHPREG: CeeTox H295R High-throughput Steroidogenesis Assay for OH-Pregnenolone (OHPREG) (AID 2283434; active means hit-call score of the fitted dose curve at least 0.9, where 1 is the maximum; inactive means score below 0.9); conditions: actives raise or lower the signal
How it was run: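 Readout: HPLC-MS/MS of 17alpha-hydroxypregnenolone in medium after 48 h chemical exposure of H295R cells pretreated with forskolin. Values fitted bidirectionally relative to DMSO; chemicals reducing viability to 20–70% were retested after 10-fold dilution.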

[6] = CEETOX_H295R_OHPROG: CeeTox H295R High-throughput Steroidogenesis Assay for OH-Progesterone (OHPROG) (AID 2283435; active means hit-call score of the fitted dose curve at least 0.9, where 1 is the maximum; inactive means score below 0.9;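 further: 17alpha-hydroxyprogesterone secreted into medium measured by HPLC-MS/MS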); conditions: actives raise or lower the signal
How it was run: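 Medium steroid levels read by LC-MS/MS after 48 h chemical treatment (0.1% DMSO) of human adrenal H295R cells that had been forskolin-primed (10 uM, 48 h). Gain or loss fitted against DMSO; MTT cytotoxicity checked per well.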

[7] = CEETOX_H295R_CORTIC: CeeTox H295R High-throughput Steroidogenesis Assay for Corticosterone (CORTIC) (AID 2283437; active means hit-call score of the fitted dose curve at least 0.9, where 1 is the maximum; inactive means score below 0.9;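 further: corticosterone secreted into medium quantified by mass spectrometry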;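 on AC50: human H295R adrenal cells prestimulated with forskolin before chemical exposure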); conditions: actives raise or lower the signal
How it was run: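 Steps: seed H295R, adhere overnight; 10 uM forskolin 48 h; replace with chemical (0.1% DMSO) 48 h; extract medium with MTBE; quantify corticosterone by HPLC-MS/MS; score bidirectionally vs DMSO.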

[8] = CEETOX_H295R_CORTISOL: CeeTox H295R High-throughput Steroidogenesis Assay for Cortisol (AID 2283438; active means hit-call score of the fitted dose curve at least 0.9, where 1 is the maximum; inactive means score below 0.9;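 further: cortisol secreted into medium quantified by LC-MS/MS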); conditions: actives raise or lower the signal
How it was run: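 Cortisol measured by HPLC-MS/MS after MTBE extraction of medium from H295R cells exposed 48 h to chemical (0.1% DMSO), following 48 h prestimulation with 10 uM forskolin. Viability assessed by MTT in the same wells.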

[9] = CEETOX_H295R_DOC: CeeTox H295R High-throughput Steroidogenesis Assay for DOC (AID 2283439; active means hit-call score of the fitted dose curve at least 0.9, where 1 is the maximum; inactive means score below 0.9); conditions: actives raise or lower the signal
How it was run: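 11-Deoxycorticosterone quantified in medium by MTBE extraction and HPLC-MS/MS after 48 h chemical exposure (0.1% DMSO) of forskolin-primed (10 uM, 48 h) H295R cells. Same-well MTT viability; data fitted bidirectionally against DMSO.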

[10] = biological target: Agonist Androgen Response Element (ARE), AR (gene 367) (UniProt P10275); test: OT_AR_ARELUC_AG_1440: Odyssey Thera (OT) 24-hour CHO-K1 Luciferase Assay for Agonist Androgen Response Element (ARE) (AID 2283379)
Agonist Androgen Response Element (ARE), AR (gene 367), sequence (P10275 whole entry, looked up): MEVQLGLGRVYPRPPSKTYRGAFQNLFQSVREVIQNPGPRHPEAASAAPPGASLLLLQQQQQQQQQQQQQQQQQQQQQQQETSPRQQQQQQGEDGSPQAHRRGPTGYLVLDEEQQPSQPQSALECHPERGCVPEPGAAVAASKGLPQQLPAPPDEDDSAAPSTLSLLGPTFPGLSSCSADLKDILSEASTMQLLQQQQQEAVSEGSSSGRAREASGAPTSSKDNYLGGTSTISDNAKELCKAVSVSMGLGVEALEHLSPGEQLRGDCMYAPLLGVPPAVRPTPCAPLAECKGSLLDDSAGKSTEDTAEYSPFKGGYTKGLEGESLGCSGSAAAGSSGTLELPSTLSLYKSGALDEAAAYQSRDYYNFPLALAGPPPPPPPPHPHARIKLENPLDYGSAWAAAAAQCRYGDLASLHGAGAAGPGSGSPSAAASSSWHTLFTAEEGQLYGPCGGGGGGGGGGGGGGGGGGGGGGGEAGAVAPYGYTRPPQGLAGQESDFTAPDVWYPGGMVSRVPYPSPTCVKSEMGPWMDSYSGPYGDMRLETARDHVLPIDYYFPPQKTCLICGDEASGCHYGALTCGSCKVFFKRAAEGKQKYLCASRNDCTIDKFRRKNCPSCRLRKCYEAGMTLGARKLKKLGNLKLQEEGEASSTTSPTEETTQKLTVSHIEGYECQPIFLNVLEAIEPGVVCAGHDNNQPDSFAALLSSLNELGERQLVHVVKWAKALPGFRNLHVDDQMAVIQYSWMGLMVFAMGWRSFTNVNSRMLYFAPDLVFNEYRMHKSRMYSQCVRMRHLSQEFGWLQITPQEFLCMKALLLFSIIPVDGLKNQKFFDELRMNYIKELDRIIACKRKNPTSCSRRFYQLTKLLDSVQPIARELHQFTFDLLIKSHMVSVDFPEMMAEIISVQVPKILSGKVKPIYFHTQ
How it was run: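 Luminescence increase above DMSO, read after a 24 h compound treatment of CHO-K1 cells expressing an androgen response element luciferase reporter, gives the single primary endpoint; concentration-response fitting used the positive direction.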

[11] = biological target: Bile acid receptor (Homo sapiens) (UniProt Q96RI1); test: OT_FXR_FXRSRC1_0480: Odyssey Thera (OT) 8-hour HEK293T Protein-Complementation Assay for Farnesoid X receptor/SRC-1 Co-activator (AID 2283383)
Bile acid receptor (Homo sapiens), sequence (Q96RI1 whole entry, looked up, the tested form may be a part): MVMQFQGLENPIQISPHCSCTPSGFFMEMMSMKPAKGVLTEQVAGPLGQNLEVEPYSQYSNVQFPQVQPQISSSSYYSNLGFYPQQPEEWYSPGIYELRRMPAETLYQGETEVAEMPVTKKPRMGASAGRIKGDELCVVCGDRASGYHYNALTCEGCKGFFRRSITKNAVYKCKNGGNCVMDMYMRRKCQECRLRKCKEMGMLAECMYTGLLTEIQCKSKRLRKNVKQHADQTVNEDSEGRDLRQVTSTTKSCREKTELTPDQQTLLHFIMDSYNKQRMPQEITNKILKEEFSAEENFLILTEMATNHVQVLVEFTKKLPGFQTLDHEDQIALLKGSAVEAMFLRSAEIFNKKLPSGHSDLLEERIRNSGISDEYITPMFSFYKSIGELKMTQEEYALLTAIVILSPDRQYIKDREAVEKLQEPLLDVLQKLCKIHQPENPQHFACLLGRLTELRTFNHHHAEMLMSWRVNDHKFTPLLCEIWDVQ
How it was run: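 Binding of FXR to coactivator SRC-1 was read as fluorescence from a reconstituted split reporter in HEK293T cells, 8 h after chemical addition. Only increases in signal versus DMSO were fit.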

[12] = biological target: Bile acid receptor (Homo sapiens) (UniProt Q96RI1); test: OT_FXR_FXRSRC1_1440: Odyssey Thera (OT) 24-hour HEK293T Protein-Complementation Assay for Farnesoid X receptor/SRC-1 Co-activator (AID 2283384)
How it was run: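 Protein-fragment complementation: FXR and SRC-1 fused to reporter fragments that reassemble on interaction, read by fluorescence intensity. Human HEK293T cells measured 24 h post-dose; positive-direction fit versus DMSO.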

[13] = biological target: Peroxisome proliferator-activated receptor gamma (Homo sapiens) (UniProt P37231); test: OT_PPARg_PPARgSRC1_0480: Odyssey Thera (OT) 8-hour Protein-Complementation Assay for Peroxisome Proliferator-activated Receptor Gamma / SRC-1 Co-activator (AID 2283387);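 further: nuclear to cytoplasmic split Venus YFP fluorescence ratio reporting PPARg SRC-1 interaction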
Peroxisome proliferator-activated receptor gamma (Homo sapiens), sequence (P37231 whole entry, looked up, the tested form may be a part): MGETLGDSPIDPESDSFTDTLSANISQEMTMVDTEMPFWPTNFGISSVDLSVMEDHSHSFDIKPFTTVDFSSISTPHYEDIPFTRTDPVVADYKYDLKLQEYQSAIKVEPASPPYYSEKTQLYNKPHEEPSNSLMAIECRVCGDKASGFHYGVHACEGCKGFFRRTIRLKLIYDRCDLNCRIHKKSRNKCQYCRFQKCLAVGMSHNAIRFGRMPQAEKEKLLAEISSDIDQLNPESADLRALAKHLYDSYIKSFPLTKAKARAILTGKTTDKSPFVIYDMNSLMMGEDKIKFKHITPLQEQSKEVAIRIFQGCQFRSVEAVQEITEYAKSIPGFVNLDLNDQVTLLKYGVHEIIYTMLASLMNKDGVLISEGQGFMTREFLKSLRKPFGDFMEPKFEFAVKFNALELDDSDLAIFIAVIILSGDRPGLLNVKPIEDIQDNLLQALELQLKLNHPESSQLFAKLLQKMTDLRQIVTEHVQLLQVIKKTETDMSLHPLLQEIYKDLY
How it was run: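 Read-out: 488 nm N/C fluorescence ratio from complemented Venus YFP fragments, ≥350 cells per image, gain-of-signal fitted against DMSO baseline. Fusions of PPARg/SRC-1 with IFP1/IFP2 expressed transiently in HEK293T; compounds applied 8 h.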

[14] = biological target: Peroxisome proliferator-activated receptor gamma (Homo sapiens) (UniProt P37231); test: OT_PPARg_PPARgSRC1_1440: Odyssey Thera (OT) 24-hour Protein-Complementation Assay for Peroxisome Proliferator-activated Receptor Gamma/ SRC-1 Co-activator (AID 2283388);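 further: nuclear to cytoplasmic ratio of reconstituted Venus YFP fluorescence in fixed imaged cells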
How it was run: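 Transient HEK293T, YFP fragments 1-158/159-239 (mutant IFP1/IFP2) fused to PPARg/SRC-1; 24 h dosing; fix 4% formaldehyde, Draq5; Opera imaging 488/635 nm; N/C ratio, gain vs DMSO.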

[15] = biological target: human Norepinephrine Transporter (NET), SLC6A2 (gene 6530) (UniProt P23975); test: NVS_TR_hNET: NovaScreen (NVS) Transporter Assay for human Norepinephrine Transporter (NET) (AID 2283377);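 further: cell-free membrane protein extracted from CHO cells expressing human NET; displacement of radioligand from human NET seen as loss of scintillation signal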
human Norepinephrine Transporter (NET), SLC6A2 (gene 6530), sequence (P23975 whole entry, looked up): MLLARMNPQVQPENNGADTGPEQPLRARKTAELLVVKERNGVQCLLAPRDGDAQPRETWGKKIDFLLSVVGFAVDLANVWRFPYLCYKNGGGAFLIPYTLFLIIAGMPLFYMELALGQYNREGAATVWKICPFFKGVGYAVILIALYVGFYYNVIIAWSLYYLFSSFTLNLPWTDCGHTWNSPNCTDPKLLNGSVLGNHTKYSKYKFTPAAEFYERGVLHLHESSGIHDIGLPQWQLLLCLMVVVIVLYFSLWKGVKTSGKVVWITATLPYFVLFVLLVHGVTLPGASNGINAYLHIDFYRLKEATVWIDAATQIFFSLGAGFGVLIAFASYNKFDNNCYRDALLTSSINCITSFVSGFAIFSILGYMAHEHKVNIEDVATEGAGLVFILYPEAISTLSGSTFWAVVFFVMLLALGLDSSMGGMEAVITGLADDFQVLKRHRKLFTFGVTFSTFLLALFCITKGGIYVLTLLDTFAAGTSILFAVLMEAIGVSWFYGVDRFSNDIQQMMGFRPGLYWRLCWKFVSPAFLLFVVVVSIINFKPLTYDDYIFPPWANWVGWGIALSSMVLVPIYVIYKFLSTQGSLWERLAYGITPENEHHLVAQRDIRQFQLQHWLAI
How it was run: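 In this cell-free binding screen, chemicals at 25 uM (duplicate) compete with a radioligand for CHO-derived human NET over 1 hour, with filter-based radiodetection.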

[16] = biological target: Estrogen receptor (Homo sapiens) (UniProt P03372); test: OT_ERa_GFPERaERE_0480: Odyssey Thera (OT) 8-hour HeLa Transcription Induction Assay for Estrogen Receptor (AID 2283381; active means hit-call score of the fitted dose curve at least 0.9, where 1 is the maximum; inactive means score below 0.9)
Estrogen receptor (Homo sapiens), sequence (P03372 whole entry, looked up): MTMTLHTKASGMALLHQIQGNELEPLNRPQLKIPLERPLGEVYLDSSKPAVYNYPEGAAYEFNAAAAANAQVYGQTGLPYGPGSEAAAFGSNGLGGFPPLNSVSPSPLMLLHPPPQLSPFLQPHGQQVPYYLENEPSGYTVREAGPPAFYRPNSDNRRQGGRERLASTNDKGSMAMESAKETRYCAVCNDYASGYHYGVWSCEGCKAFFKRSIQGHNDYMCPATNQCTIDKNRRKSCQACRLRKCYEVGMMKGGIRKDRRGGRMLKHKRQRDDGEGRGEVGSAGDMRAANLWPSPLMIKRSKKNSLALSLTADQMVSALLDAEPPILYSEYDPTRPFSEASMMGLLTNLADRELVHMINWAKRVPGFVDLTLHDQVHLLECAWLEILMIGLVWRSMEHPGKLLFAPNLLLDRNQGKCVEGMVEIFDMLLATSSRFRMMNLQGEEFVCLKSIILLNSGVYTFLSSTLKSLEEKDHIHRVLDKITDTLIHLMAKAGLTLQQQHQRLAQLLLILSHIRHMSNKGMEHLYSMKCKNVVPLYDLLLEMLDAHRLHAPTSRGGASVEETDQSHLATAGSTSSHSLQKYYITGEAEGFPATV
How it was run: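 Fluorescence microscopy with high-content image analysis measures ERE-driven GFP induction in HeLa cells at 8 h post-dose. Increases fitted against DMSO baseline.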

[17] = biological target: Estrogen receptor (Homo sapiens) (UniProt P03372); test: OT_ERa_GFPERaERE_0120: Odyssey Thera (OT) 2-hour HeLa Transcription Induction Assay for Estrogen Receptor (AID 2283382)
How it was run: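 Fluorescence-microscopy images of the GFP-ERα/ERE reporter, scored by high-content image algorithms, give the readout. HeLa exposure lasted 2 h, and only signal increase over DMSO was fitted.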

Measured: AC50

CC(=O)[C@@]1(O)CC[C@H]2[C@@H]3CCC4=CC(=O)CC[C@]4(C)[C@H]3CC[C@@]21C
active: [1] 10.1 µM | [5] 14.2 µM | [6] 41.2 µM | [8] 1.12 µM | [9] 14.9 µM
inactive: [1] | [2] | [3] | [4] | [7]

C=CCCCCCCCCCCCC
inactive: [10] | [2] | [11] | [12] | [3] | [4] | [13] | [14]

CCc1nc(N)nc(N)c1-c1ccc(Cl)cc1
active: [15] 2.23 µM
inactive: [2] | [16] | [17] | [11] | [12] | [3] | [4] | [14]

CCCCCCCCCCCCCCOS(=O)(=O)O
active: [15] 37.7 µM | [16] 92.3 µM | [3] 79.4 µM
inactive: [2] | [17] | [3] | [4] | [13] | [14]

O=C1CCCCC1
inactive: [10] | [2] | [16] | [17] | [4] | [14]

O=C(N[C@@H](c1ccccc1)[C@@H]1CCCCN1)c1cccc(C(F)(F)F)c1Cl
inactive: [2] | [16] | [17] | [14]
active: [15] 8.04 µM | [11] 31.6 µM | [12] 11.4 µM

CSc1ccc(Oc2ccc(S(N)(=O)=O)cc2CN(C)C)cc1C
active: [15] 4.12 µM | [12] 26.5 µM | [3] 50 µM | [4] 57.5 µM and 19 µM
inactive: [1] | [10] | [2] | [16] | [17] | [11] | [3] | [13] | [14]

Cc1cc(Cc2ccc(N)c(C)c2)ccc1N
inactive: [3] | [4]
active: [15] 6.22 µM | [2] 64.1 µM | [11] 50 µM | [12] 66.7 µM | [5] 4.69 µM | [6] 1.37 µM | [7] 0.458 µM | [8] 22.9 µM | [9] 13.2 µM

O=Cc1ccccc1C=O
inactive: [10] | [2] | [16] | [17] | [4] | [14]
active: [15] 7.28 µM
